Test results from PubChem BioAssay (NCI).
About 83,000 compounds went through this panel and 20% of them were active in at least one assay; those are over-represented in the sample as a whole.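 Cell lines were cultured in 96-well plates, exposed to a single compound concentration, and assessed for percent growth 48 hours later.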 The source made the active and inactive calls. How the source made its calls: active means growth percent below 10; inactive means the rest.

Assays:
Assay in all cases: NCI-60 one-dose screen, 48 h (100 = growth as untreated, 0 = no growth, -100 = all killed)
Details in all cases: 10 µM unless noted
SR leukemia = tested on: SR leukemia
OVCAR-8 ovarian = tested on: OVCAR-8 ovarian
OVCAR-5 ovarian = tested on: OVCAR-5 ovarian
OVCAR-4 ovarian = tested on: OVCAR-4 ovarian
SK-OV-3 ovarian = tested on: SK-OV-3 ovarian
IGROV1 ovarian = tested on: IGROV1 ovarian
OVCAR-3 ovarian = tested on: OVCAR-3 ovarian
HS 578T breast = tested on: HS 578T breast
NCI/ADR-RES ovarian = tested on: NCI/ADR-RES ovarian
T-47D breast = tested on: T-47D breast
MDA-MB-435 melanoma = tested on: MDA-MB-435 melanoma
SW-620 colon = tested on: SW-620 colon
MCF7 breast = tested on: MCF7 breast
HCT-116 colon = tested on: HCT-116 colon
HCC-2998 colon = tested on: HCC-2998 colon
KM12 colon = tested on: KM12 colon
BT-549 breast = tested on: BT-549 breast

Measured: growth

O=[N+]([O-])c1ccc(-c2cc3c(Nc4ccc(OCc5cccc(Cl)c5)c(Cl)c4)ncnc3s2)cc1
inactive: SR leukemia 48.9% | OVCAR-8 ovarian 53.4% | OVCAR-5 ovarian 88.2% | OVCAR-4 ovarian 41.1% | SK-OV-3 ovarian 58.5% | IGROV1 ovarian 76.8% | OVCAR-3 ovarian 26.7% | HS 578T breast 82.1% | NCI/ADR-RES ovarian 68.1% | T-47D breast 58.9% | MDA-MB-435 melanoma 74.3% | SW-620 colon 48.7% | MCF7 breast 44.1% | HCT-116 colon 52% | HCC-2998 colon 102% | KM12 colon 74%

CCCCCCCCCCCCCCCCCC1=NCCN1C(=O)OCCO
inactive: OVCAR-8 ovarian 19.3% | OVCAR-5 ovarian 68.1% | OVCAR-4 ovarian 28.2% | SK-OV-3 ovarian 61.7% | OVCAR-3 ovarian 76% | HS 578T breast 11.6% | NCI/ADR-RES ovarian 51.4% | T-47D breast 57.3% | BT-549 breast 113% | KM12 colon 21.4%
active: SR leukemia -10.5% | IGROV1 ovarian -35.3% | MDA-MB-435 melanoma -21.2% | SW-620 colon -76.8% | MCF7 breast -45.6%

Cn1cc(-c2ccc3nc(-c4ccc(CC(=O)Nc5cc(C(C)(C)C)no5)cc4)cnc3c2)cn1
active: IGROV1 ovarian -2.97% [30 µM] | KM12 colon 6.95% [30 µM]
inactive: SR leukemia 15.2% [30 µM] | OVCAR-8 ovarian 31.5% [30 µM] | OVCAR-5 ovarian 44.8% [30 µM] | OVCAR-4 ovarian 28.7% [30 µM] | SK-OV-3 ovarian 11.2% [30 µM] | OVCAR-3 ovarian 29.6% [30 µM] | HS 578T breast 21.9% [30 µM] | NCI/ADR-RES ovarian 19.8% [30 µM] | BT-549 breast 53.3% [30 µM] | MDA-MB-435 melanoma 26.2% [30 µM] | SW-620 colon 34.5% [30 µM] | MCF7 breast 87.1% [30 µM] | HCT-116 colon 15.3% [30 µM] | HCC-2998 colon 47.3% [30 µM]

CC(C)(C)N1CC(OC(N)=O)C1
inactive: SR leukemia 128% | OVCAR-8 ovarian 84.9% | OVCAR-5 ovarian 110% | OVCAR-4 ovarian 101% | SK-OV-3 ovarian 113% | IGROV1 ovarian 110% | OVCAR-3 ovarian 120% | HS 578T breast 116% | NCI/ADR-RES ovarian 117% | T-47D breast 93.3% | BT-549 breast 94.4% | MDA-MB-435 melanoma 96.5% | SW-620 colon 104% | MCF7 breast 102% | HCT-116 colon 99.4% | KM12 colon 108%

CCOC(=O)C1=C(C)NC(SCc2nnc(-c3ccc(Cl)cc3)o2)=NC1c1ccc(Cl)cc1Cl (configuration not stated)
inactive: SR leukemia 37.9% | OVCAR-8 ovarian 54.2% | OVCAR-5 ovarian 89% | OVCAR-4 ovarian 52.7% | SK-OV-3 ovarian 90.3% | IGROV1 ovarian 43.9% | OVCAR-3 ovarian 62.8% | HS 578T breast 67.1% | NCI/ADR-RES ovarian 54.6% | BT-549 breast 89.7% | MDA-MB-435 melanoma 69% | SW-620 colon 66.2% | MCF7 breast 32% | HCT-116 colon 28.8% | HCC-2998 colon 84.5% | KM12 colon 63.4%

COc1ccc(-c2nnc(-c3ccc4c(c3)nc(-c3ccccc3)n4C3CCCCC3)o2)cc1
inactive: SR leukemia 58.3% | OVCAR-8 ovarian 30.8% | OVCAR-5 ovarian 95.4% | OVCAR-4 ovarian 51% | SK-OV-3 ovarian 84.2% | IGROV1 ovarian 89.4% | OVCAR-3 ovarian 43% | HS 578T breast 103% | NCI/ADR-RES ovarian 40.1% | BT-549 breast 30.9% | MDA-MB-435 melanoma 59.6% | SW-620 colon 71.3% | MCF7 breast 33.2% | HCT-116 colon 34.7% | HCC-2998 colon 81.5% | KM12 colon 39.9%

CN1CCN(C2=C(Cl)C(=O)c3ccccc3C2=O)CC1
active: MDA-MB-435 melanoma -75%
inactive: SR leukemia 24.3% | OVCAR-8 ovarian 67.1% | OVCAR-5 ovarian 119% | OVCAR-4 ovarian 84% | SK-OV-3 ovarian 102% | IGROV1 ovarian 60.7% | HS 578T breast 27.8% | NCI/ADR-RES ovarian 69.8% | T-47D breast 80.8% | SW-620 colon 98.8% | MCF7 breast 54.9% | HCT-116 colon 10.2% | HCC-2998 colon 86.5%

CC(C)c1ccc(NC(=O)Cc2ccc(Nc3ncnc4cc(-c5cnn(CCN(C)C)c5)ccc34)cc2)cc1
inactive: NCI/ADR-RES ovarian 52.4% [30 µM]
active: SR leukemia -49.1% [30 µM] | OVCAR-8 ovarian -27.5% [30 µM] | OVCAR-5 ovarian -98.9% [30 µM] | OVCAR-4 ovarian -83.1% [30 µM] | SK-OV-3 ovarian -30.6% [30 µM] | IGROV1 ovarian -69.7% [30 µM] | OVCAR-3 ovarian -89.6% [30 µM] | HS 578T breast -60.6% [30 µM] | T-47D breast -37.1% [30 µM] | BT-549 breast -15.3% [30 µM] | MDA-MB-435 melanoma -85.4% [30 µM] | SW-620 colon -82.6% [30 µM] | MCF7 breast -49.1% [30 µM] | HCC-2998 colon -79.6% [30 µM] | KM12 colon -86.4% [30 µM]

O=C(O)c1ccccc1C(=O)Nc1ccc(Cl)cc1
inactive: SR leukemia 80.4% | OVCAR-8 ovarian 87.7% | OVCAR-5 ovarian 103% | OVCAR-4 ovarian 110% | SK-OV-3 ovarian 109% | IGROV1 ovarian 102% | OVCAR-3 ovarian 110% | HS 578T breast 132% | NCI/ADR-RES ovarian 104% | T-47D breast 87.2% | MDA-MB-435 melanoma 85.7% | SW-620 colon 93% | MCF7 breast 103% | HCT-116 colon 96.3% | HCC-2998 colon 92.6% | KM12 colon 85.8%

COc1ccc(/C(C)=C(\c2ccc(Cl)cc2)c2ccc(OCCN3CCCCC3)cc2)cc1F
active: SR leukemia -25.2%
inactive: OVCAR-8 ovarian 59.5% | OVCAR-5 ovarian 51.5% | OVCAR-4 ovarian 29.1% | SK-OV-3 ovarian 63% | IGROV1 ovarian 46.2% | OVCAR-3 ovarian 51% | HS 578T breast 35% | NCI/ADR-RES ovarian 63% | BT-549 breast 60.7% | MDA-MB-435 melanoma 37% | SW-620 colon 22.1% | MCF7 breast 15% | HCT-116 colon 19.7% | HCC-2998 colon 25.2% | KM12 colon 18.7%

NC(=Nc1ccc(N)cc1)C(N)=Nc1ccc(N)cc1
inactive: SR leukemia 134% | OVCAR-8 ovarian 85.3% | OVCAR-5 ovarian 105% | OVCAR-4 ovarian 101% | SK-OV-3 ovarian 126% | IGROV1 ovarian 84.7% | OVCAR-3 ovarian 94.1% | HS 578T breast 114% | NCI/ADR-RES ovarian 99.6% | T-47D breast 104% | BT-549 breast 64.3% | MDA-MB-435 melanoma 104% | SW-620 colon 99.2% | MCF7 breast 90.4% | HCT-116 colon 95.9% | KM12 colon 108%

O=C(O)c1ccc(CO)o1
inactive: SR leukemia 100% | OVCAR-8 ovarian 95.5% | OVCAR-5 ovarian 108% | OVCAR-4 ovarian 98.3% | SK-OV-3 ovarian 116% | IGROV1 ovarian 109% | OVCAR-3 ovarian 112% | HS 578T breast 106% | NCI/ADR-RES ovarian 116% | T-47D breast 105% | MDA-MB-435 melanoma 109% | SW-620 colon 104% | MCF7 breast 84.1% | HCT-116 colon 103% | HCC-2998 colon 111% | KM12 colon 106%

Clc1ccc(-c2nc(NCCc3ccccc3)nc3c(NCCc4ccccc4)cnn23)cc1
active: OVCAR-4 ovarian 7.73%
inactive: SR leukemia 72% | OVCAR-8 ovarian 47.5% | OVCAR-5 ovarian 91.2% | SK-OV-3 ovarian 75.8% | IGROV1 ovarian 71.5% | OVCAR-3 ovarian 48.9% | HS 578T breast 76.6% | NCI/ADR-RES ovarian 74.5% | BT-549 breast 63.6% | MDA-MB-435 melanoma 42.6% | SW-620 colon 33.5% | MCF7 breast 31.1% | HCT-116 colon 28.6% | HCC-2998 colon 72.4% | KM12 colon 70%

CCOC(=O)N1CCc2c(sc3c2C(=O)N[C@H](c2ccc(OC)cc2)N3)C1
inactive: SR leukemia 87.7% | OVCAR-8 ovarian 89.2% | OVCAR-5 ovarian 108% | OVCAR-4 ovarian 102% | SK-OV-3 ovarian 65.4% | IGROV1 ovarian 107% | OVCAR-3 ovarian 102% | NCI/ADR-RES ovarian 102% | T-47D breast 79% | BT-549 breast 108% | MDA-MB-435 melanoma 98.7% | SW-620 colon 99.6% | MCF7 breast 97.7% | HCT-116 colon 93.3% | HCC-2998 colon 104% | KM12 colon 102%

COc1ccc(/C=C2\COc3ccc(O)cc3C2=O)cc1OC
inactive: OVCAR-8 ovarian 46.4% | OVCAR-5 ovarian 86.8% | OVCAR-4 ovarian 92.8% | SK-OV-3 ovarian 93.1% | IGROV1 ovarian 89.5% | OVCAR-3 ovarian 28.4% | NCI/ADR-RES ovarian 98.4% | T-47D breast 73% | BT-549 breast 75.7% | MDA-MB-435 melanoma 24.4% | SW-620 colon 10.6% | MCF7 breast 27.3% | HCT-116 colon 11.7% | HCC-2998 colon 121% | KM12 colon 20.2%
active: SR leukemia 1.44%

Cc1nc(Nc2ccc(N)cc2)c2ccccc2n1
inactive: SR leukemia 56.8% | OVCAR-8 ovarian 95.3% | OVCAR-5 ovarian 100% | OVCAR-4 ovarian 91.2% | SK-OV-3 ovarian 113% | IGROV1 ovarian 92.7% | OVCAR-3 ovarian 101% | NCI/ADR-RES ovarian 93.6% | T-47D breast 101% | BT-549 breast 104% | MDA-MB-435 melanoma 64.6% | SW-620 colon 99% | MCF7 breast 75.8% | HCT-116 colon 95.3% | HCC-2998 colon 104% | KM12 colon 98.3%

O=C(/C=C/c1ccccc1)c1ccc2ccccc2c1
inactive: SR leukemia 48.1% | OVCAR-8 ovarian 100% | OVCAR-5 ovarian 106% | OVCAR-4 ovarian 97% | SK-OV-3 ovarian 103% | IGROV1 ovarian 76.2% | HS 578T breast 145% | NCI/ADR-RES ovarian 101% | MDA-MB-435 melanoma 103% | MCF7 breast 49.9% | KM12 colon 93.2%
active: HCT-116 colon -5.91%

COc1ccc(OC)c(C(=O)Nc2cccc(-c3cc(=O)c4ccccc4o3)c2)c1
inactive: SR leukemia 80% | OVCAR-8 ovarian 63.3% | OVCAR-5 ovarian 95.4% | OVCAR-4 ovarian 73.3% | SK-OV-3 ovarian 52.6% | IGROV1 ovarian 104% | OVCAR-3 ovarian 110% | HS 578T breast 68.3% | NCI/ADR-RES ovarian 80.2% | T-47D breast 85.6% | BT-549 breast 88.2% | MDA-MB-435 melanoma 96.2% | SW-620 colon 96.8% | MCF7 breast 92% | HCT-116 colon 88% | HCC-2998 colon 104% | KM12 colon 92.5%
